For some of these results: Measured potencies and affinities stand elsewhere.

Experimental findings from ChEMBL document CHEMBL3988442, “University of Dundee, Small-Polar-MMV Screening Library” (2021) are described below.

Common to all, as to set-up: scale not given: direction of the effect not stated beside the values
Experiment [1] addresses Protein translocase subunit SecA (Escherichia coli (strain K12)) (UniProt P10408). As to the kind of experiment: Assay to Identify E. coli SecA ATPase Inhibitors. It is filed as functional. The settings on record: 30 µM.
Experiment [2] concerns the target T1, Ubiquitin-activating enzyme e1, putative (Leishmania donovani (strain BPK282A1)) (UniProt E9BSI1).
T1 sequence (whole entry): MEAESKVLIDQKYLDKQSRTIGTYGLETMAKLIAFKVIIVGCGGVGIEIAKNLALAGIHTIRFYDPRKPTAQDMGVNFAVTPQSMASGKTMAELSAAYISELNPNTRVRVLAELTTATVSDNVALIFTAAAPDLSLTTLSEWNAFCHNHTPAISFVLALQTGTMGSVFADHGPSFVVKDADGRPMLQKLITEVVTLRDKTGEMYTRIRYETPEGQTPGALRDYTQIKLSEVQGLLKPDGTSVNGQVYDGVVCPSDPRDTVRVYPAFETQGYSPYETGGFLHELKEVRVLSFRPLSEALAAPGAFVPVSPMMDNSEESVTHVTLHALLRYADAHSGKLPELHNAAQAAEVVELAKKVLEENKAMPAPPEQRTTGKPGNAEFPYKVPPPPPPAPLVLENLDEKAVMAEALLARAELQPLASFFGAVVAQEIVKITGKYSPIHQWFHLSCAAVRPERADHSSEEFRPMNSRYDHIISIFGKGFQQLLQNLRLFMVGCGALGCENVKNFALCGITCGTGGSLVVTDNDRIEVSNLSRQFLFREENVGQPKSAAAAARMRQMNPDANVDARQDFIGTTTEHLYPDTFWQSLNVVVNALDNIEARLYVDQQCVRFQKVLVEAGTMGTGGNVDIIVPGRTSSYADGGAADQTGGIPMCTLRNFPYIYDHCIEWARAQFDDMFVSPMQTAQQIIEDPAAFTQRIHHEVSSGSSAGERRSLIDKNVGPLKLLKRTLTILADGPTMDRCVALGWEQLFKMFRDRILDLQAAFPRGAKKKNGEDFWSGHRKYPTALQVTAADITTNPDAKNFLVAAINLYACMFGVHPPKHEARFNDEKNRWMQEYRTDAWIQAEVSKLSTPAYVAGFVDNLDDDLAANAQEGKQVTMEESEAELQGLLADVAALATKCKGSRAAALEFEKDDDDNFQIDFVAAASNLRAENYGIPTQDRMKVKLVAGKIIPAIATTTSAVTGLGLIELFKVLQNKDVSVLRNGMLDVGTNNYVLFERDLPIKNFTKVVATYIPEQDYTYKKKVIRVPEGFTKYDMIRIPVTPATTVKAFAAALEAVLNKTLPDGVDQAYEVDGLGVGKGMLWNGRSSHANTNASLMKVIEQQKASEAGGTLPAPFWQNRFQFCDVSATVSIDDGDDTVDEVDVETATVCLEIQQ
Nature of the experiment: Leishmania donovani Ubiquitin Activating Enzyme (LdE1). It is filed as functional. As to conditions: 30 µM.

Experiment [3] has as its target AMP-activated protein kinase, AMPK (Homo sapiens) (UniProt P54646+O43741+P54619+Q9UGJ0+Q9Y478+Q13131+Q9UGI9). Nature of the experiment: AMP-dependent Kinase enzyme assay. An in vitro enzyme assay that detects ADP turnover that is directly proportional to AMPK activity. This uses naive AMPK that is activated during the assay with MK-8722. It is filed as functional. The settings on record: 30 µM.

The target in experiment [4] is Sialic acid-binding Ig-like lectin 9 (Homo sapiens) (UniProt Q9Y336). Nature of the experiment: Hs-Siglec9 ALPHAscreen SOP 20170721. The settings on record: 10 µM. Background: Bead proximity is the source of the signal in Alpha formats.
Chain of Sialic acid-binding Ig-like lectin 9 (Homo sapiens) (Q9Y336 whole entry): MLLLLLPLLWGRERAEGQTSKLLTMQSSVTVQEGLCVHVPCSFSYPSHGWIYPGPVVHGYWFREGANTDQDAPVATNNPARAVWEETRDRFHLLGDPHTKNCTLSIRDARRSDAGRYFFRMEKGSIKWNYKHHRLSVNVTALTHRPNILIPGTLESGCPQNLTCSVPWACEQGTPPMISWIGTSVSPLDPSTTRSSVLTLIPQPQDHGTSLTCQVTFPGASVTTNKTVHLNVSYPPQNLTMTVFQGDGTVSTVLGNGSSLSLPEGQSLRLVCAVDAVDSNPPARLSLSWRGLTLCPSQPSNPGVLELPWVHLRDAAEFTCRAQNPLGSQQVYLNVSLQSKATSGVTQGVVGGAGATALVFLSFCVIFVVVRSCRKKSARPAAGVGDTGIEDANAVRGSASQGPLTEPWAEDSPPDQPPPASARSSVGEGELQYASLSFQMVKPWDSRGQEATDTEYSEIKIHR
The next experiment relates to Trypanosoma cruzi. Nature of the experiment: Trypanosoma cruzi phosphomannomutase and mannose-1-phosphate guanylyltransferase assay. It is filed as functional. The settings on record: 10 µM.
Experiment [5] deals with T2, Arginase-2, mitochondrial (Homo sapiens) (UniProt P78540).
T2 sequence (whole entry): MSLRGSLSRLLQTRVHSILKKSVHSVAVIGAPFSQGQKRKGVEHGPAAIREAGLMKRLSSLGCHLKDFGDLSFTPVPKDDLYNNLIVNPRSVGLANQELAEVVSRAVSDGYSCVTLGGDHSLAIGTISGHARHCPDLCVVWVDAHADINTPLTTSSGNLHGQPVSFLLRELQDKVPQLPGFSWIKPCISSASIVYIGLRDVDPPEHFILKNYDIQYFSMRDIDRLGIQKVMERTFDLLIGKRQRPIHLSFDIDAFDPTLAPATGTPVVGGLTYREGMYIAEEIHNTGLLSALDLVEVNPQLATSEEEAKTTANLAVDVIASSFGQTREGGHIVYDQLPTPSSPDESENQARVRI
As to the kind of experiment: in vitro enzyme assay to detect the production of urea directly proportional to the activity of Arginase II. Note: in the data most compounds retested in dose-response had high values. The settings on record: 33.3 µM. It is filed as functional.

The target in experiment [6] is T3, Proteasome subunit beta (Trypanosoma cruzi) (UniProt O96673).
T3 sequence (whole entry): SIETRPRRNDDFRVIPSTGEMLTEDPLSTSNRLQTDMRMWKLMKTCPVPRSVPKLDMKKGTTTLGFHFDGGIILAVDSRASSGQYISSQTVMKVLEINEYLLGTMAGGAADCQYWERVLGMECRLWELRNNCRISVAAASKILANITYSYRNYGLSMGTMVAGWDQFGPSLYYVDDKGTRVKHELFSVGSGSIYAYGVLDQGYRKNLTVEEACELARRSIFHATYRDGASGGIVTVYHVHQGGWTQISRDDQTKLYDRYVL
Nature of the experiment: Trypanosoma cruzi proteasome chymotrypsin-like activity (TcProtChymo) assay. Note: in the data most compounds retested in dose-response had high values. It is filed as functional. As to conditions: 9.37 µM.

The species entered for another experiment is Homo sapiens. As to the kind of experiment: To identify inhibition of the IFN signalling (Jak-Stat) pathway via expression of an eGFP reporter gene under the control of an IFN-stimulated response element (ISRE) containing MxA promoter. As to conditions: 30 µM. It is filed as functional. For orientation: Reporter assays use an easily measured gene product as a stand-in for the process of interest.

The target of experiment [7] is T4, Tyrosyl-tRNA synthetase, putative (Trypanosoma cruzi (strain CL Brener)) (UniProt Q4DSP6).
T4 sequence (whole entry): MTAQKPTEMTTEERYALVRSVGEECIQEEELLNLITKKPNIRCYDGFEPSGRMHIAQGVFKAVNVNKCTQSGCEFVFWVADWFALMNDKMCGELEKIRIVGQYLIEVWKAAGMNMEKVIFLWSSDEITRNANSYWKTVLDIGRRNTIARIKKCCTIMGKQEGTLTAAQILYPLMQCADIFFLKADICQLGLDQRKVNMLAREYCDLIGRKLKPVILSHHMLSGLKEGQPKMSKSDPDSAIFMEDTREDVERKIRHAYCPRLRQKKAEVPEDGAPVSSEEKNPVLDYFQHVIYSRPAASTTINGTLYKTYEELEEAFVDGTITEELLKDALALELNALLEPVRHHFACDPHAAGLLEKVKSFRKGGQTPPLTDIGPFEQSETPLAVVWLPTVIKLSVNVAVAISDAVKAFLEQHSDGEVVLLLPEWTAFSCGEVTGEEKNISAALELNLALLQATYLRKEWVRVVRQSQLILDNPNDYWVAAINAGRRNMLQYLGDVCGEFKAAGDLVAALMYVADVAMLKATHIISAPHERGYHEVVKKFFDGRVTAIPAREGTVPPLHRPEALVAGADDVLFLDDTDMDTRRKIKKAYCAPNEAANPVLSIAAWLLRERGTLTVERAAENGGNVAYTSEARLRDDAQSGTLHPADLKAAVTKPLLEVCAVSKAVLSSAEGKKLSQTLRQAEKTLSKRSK
As to the kind of experiment: Trypanosoma cruzi tyrosyl tRNA synthetase (TcYRS) _High Tyrosine SOP. Note: in the data most compounds retested in dose-response had high values. The format is functional. The settings on record: 30 µM.

Experiment [8] deals with T4, Tyrosyl-tRNA synthetase, putative (Trypanosoma cruzi (strain CL Brener)). Nature of the experiment: Trypanosoma cruzi tyrosyl tRNA synthetase (TcYRS) SOP. It is filed as functional. As to conditions: 30 µM.
In experiment [9] the target is Chromo domain-containing protein 1 (Saccharomyces cerevisiae (strain ATCC 204508 / S288c) (Baker's yeast)) (UniProt P32657). Nature of the experiment: ScCHD-1 Enzyme Inhibition Assay. Note: in the data most compounds retested in dose-response had high values. The format is functional. The settings on record: 30 µM.
Chain of Chromo domain-containing protein 1 (Saccharomyces cerevisiae (strain ATCC 204508 / S288c) (Baker's yeast)) (P32657 whole entry, the tested form may be a part): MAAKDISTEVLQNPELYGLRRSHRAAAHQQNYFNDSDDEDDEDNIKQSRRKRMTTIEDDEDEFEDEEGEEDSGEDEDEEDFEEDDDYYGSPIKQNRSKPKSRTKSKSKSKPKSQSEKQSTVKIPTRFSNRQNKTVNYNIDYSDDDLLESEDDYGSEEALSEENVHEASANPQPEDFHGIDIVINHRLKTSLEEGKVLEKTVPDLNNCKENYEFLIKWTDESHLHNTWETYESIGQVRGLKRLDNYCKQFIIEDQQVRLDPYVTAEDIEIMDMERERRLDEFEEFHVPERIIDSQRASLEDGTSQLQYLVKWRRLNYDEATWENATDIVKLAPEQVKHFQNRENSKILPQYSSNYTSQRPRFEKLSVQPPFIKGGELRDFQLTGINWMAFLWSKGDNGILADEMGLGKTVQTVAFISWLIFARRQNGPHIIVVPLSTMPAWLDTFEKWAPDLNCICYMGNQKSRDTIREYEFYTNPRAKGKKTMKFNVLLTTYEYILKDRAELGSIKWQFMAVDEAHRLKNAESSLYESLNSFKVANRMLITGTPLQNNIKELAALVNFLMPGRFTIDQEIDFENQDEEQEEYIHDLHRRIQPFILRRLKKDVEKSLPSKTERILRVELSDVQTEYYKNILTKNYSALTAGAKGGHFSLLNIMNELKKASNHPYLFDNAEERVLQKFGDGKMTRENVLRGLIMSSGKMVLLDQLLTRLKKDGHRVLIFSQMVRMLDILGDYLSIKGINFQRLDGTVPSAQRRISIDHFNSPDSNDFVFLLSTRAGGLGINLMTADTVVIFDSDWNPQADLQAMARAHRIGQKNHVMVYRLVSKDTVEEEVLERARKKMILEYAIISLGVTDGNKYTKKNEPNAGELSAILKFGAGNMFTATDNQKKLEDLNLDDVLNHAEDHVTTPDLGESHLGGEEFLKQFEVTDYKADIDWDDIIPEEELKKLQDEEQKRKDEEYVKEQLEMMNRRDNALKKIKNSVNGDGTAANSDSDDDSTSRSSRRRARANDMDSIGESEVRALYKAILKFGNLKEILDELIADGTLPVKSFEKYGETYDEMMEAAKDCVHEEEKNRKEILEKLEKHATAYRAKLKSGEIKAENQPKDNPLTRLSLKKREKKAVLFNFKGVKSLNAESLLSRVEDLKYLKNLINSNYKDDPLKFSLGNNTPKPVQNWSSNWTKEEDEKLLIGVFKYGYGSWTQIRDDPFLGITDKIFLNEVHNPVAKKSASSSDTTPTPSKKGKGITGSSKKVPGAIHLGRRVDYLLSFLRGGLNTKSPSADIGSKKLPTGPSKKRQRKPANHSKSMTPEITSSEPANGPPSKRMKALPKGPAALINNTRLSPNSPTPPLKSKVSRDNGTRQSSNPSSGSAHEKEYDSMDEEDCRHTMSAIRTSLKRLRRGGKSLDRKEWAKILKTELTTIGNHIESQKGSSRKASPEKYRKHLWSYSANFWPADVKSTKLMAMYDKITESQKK

Chain of Protein translocase subunit SecA (Escherichia coli (strain K12)) (P10408 whole entry): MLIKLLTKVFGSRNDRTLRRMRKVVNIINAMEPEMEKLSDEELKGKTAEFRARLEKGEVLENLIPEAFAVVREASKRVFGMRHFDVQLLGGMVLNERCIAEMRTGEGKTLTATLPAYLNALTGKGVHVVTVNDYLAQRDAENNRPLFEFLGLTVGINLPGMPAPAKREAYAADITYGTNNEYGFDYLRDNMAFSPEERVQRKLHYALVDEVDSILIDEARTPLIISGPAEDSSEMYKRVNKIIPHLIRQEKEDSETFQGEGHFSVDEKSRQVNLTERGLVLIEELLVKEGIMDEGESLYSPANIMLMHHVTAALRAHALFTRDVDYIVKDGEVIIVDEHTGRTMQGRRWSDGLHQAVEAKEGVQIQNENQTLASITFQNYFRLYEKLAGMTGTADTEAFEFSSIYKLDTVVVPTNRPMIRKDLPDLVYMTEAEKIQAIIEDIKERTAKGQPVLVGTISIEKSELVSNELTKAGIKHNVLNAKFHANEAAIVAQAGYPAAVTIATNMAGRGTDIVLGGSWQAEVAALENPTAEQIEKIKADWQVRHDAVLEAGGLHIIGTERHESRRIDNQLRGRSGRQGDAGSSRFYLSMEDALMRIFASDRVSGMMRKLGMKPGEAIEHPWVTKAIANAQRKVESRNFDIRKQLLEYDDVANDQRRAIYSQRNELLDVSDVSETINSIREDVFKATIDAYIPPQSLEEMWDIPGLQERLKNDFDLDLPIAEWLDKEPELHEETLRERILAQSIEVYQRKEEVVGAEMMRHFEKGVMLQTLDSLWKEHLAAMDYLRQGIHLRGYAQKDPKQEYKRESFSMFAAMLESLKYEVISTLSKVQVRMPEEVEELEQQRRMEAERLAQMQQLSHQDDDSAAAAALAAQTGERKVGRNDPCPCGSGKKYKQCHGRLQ

For `CCOc1ccccc1-c1noc(CN2CCCC(O)C2)n1` (stereo not drawn), the Percent Effect in experiment [1] is -8.22%; in [2], 0%; in experiment [3], -0.175%; in experiment [4], -2.29%; with Trypanosoma cruzi, 7.54%; in experiment [5] it was -1.47%. The Percent Effect in experiment [6] is 1.54%; in the experiment listed under Homo sapiens, -2.84%; in experiment [7] it was 0.952%; in [8], 7.06%; in [9] it was -13.3%.
Regarding `Cc1cc(C)n(CC2CCCN2C(=O)c2ccc(C(N)=O)cn2)n1` (stereo not drawn), the Percent Effect is -6.82% in [1]; 16.5% in [2]; 1.06% in experiment [3]; -0.198% in [4]; 2.56% with Trypanosoma cruzi; 1.5% in experiment [5]. The Percent Effect in [6] is 7.38%; in the experiment listed under Homo sapiens, 7.83%; in experiment [7], -3.12%; in experiment [8], 17.7%; in experiment [9], -27.9%.
`Cc1cc(=O)n(CC(=O)NCC2CCCO2)c(-c2ccc(F)cc2)n1` (stereo not drawn): the Percent Effect in [1] is -8.1%; in [2] it was 0%; in [3] it was 1.45%; in experiment [4] it was -2.38%; in the experiment on Trypanosoma cruzi it was -3.83%; in [5], 2.76%. Besides, the Percent Effect in experiment [6] is 7.49%; in the experiment listed under Homo sapiens, 22.5%; in experiment [7] it was -1.07%; in experiment [8], -3.7%; in experiment [9], 3.12%.
On to `Cc1ccc(CNC2CCN(CCc3ccncc3)CC2)cc1C`, for which the Percent Effect in experiment [1] was -4.25%; in experiment [2], -5.41%; in [3] it was -4.58%; in [4], 7.82%; with Trypanosoma cruzi it was 5.47%; in experiment [5] it was 18.8%. The Percent Effect in experiment [6] was 5.5%; in the experiment filed under Homo sapiens, -6.77%; in experiment [7], 2.97%; in experiment [8], 8.54%; in experiment [9], 29.8%.
Take `CC(C)Cc1noc(CN2CCOCC2)n1`: the Percent Effect was -1.04% in [1]; 7.89% in experiment [2]; -1.16% in [3]; 2.11% in [4]; 2.07% in the experiment with Trypanosoma cruzi; 1.15% in [5]. For the same compound, the Percent Effect was 15.7% in experiment [6]; -19.8% in the experiment filed under Homo sapiens; 5.39% in [7]; 12.2% in experiment [8]; -7.16% in [9].
Take `CC(C)c1nc(C2CCCN(C(=O)c3ccc4nccn4c3)C2)no1` (stereo not drawn): the Percent Effect in experiment [1] is -2.08%; in experiment [2], 10.4%; in experiment [3], 2.88%; in experiment [4] it was 12.4%; in the experiment with Trypanosoma cruzi, -1.47%; in experiment [5] it was 1.47%. Moreover, the Percent Effect in experiment [6] is 3.15%; in the experiment listed under Homo sapiens, -11.3%; in experiment [7], 1.91%; in experiment [8] it was 7.06%; in experiment [9] it was -11.9%.
In the case of `COc1cccc(-c2nccnc2C2CCN(C(C)=O)CC2)c1`, the Percent Effect in experiment [1] is -1.31%; in experiment [2] it was 9.46%; in [3], 8.79%; in experiment [4], -0.0533%; in the experiment on Trypanosoma cruzi, -0.593%; in [5], 1.16%. For the same compound, the Percent Effect in [6] is 15.1%; in the experiment filed under Homo sapiens, -0.133%; in experiment [7], 3.23%; in [8], 14.3%; in [9], -14.9%.
With `CCC(NC(=O)C1CCN(S(=O)(=O)N(C)C)CC1)c1ccc(C)c(C)c1` (stereo not drawn), the Percent Effect in [1] is 0.26%; in [2], 0%; in experiment [3], 0.886%; in [4] it was 1.28%; in the experiment with Trypanosoma cruzi it was -2.46%; in experiment [5] it was 19.3%. For the same compound, the Percent Effect in experiment [6] is 8.82%; in the experiment filed under Homo sapiens, -10.2%; in [7] it was -2.15%; in [8] it was 1.24%; in [9], -0.385%.
